Sampled rows, rich in hits. Any-hit rate of the full collection: about 3.9%.
FH mod = Identification of activators of human fumarate hydratase by quantitative high-throughput screening | FH coupled MDH/diaphorase resazurin fluorescence, 15 min | Potency, µM (top dose mostly 79.9 µM), inactives show at the highest dose activity change, negative = inhibition, hits mostly inhibitors | 54,000 tested, 0.22% active | Fumarate hydratase, mitochondrial (Homo sapiens), P07954; note: potency is the fitted concentration of half-maximal effect; % is set by controls: 0 for no effect and ±100 for the full control effect; the screen sought activators but most active calls are inhibition curves; nearly all actives have a fitted effect of over 45% in size
OvCa metastasis = ovarian cancer metastasis inhibition, 3D TME model. 46,000 tested, 0.1% active. Potency, µM (top dose mostly 45.8 µM), inactives show at the top dose activity change, negative = inhibition, most hits filed as inhibitors. SKOV3ip1-GFP adhesion/invasion on 3D omental model, fluorescence. AID 1963576;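 note: potency is the fitted concentration of half-maximal effect; plate controls were DMSO wells for no effect and tomatine positive control wells for full effect; nearly all actives have a fitted effect of over 65% in size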
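Adhesion/invasion was scored as fixed GFP-labeled SKOV3ip1 cell counts (488/509 nm), normalized to DMSO and tomatine controls. Cancer cells in serum-free medium, with four compound doses (0.36-46 umol/L), sat 2 hr at RT then 16 hr at 37 C on a 48 hr fibroblast/mesothelial/ECM culture.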
DRV1 agonist = GPR32 (DRV1) agonism, beta-arrestin recruitment. O75388. CHO-K1 GPR32 beta-arrestin PathHunter luminescence, 90 min; zero percent set by DMSO-only wells. activation, % at 76.9 µM. 48,000 tested, 2.5% active. AID 1346428;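 active = activation of at least 60% and not above a set upper limit, about 1 call in 100 departs from these limits; inconclusive = activation of 40% to 60%, or above that upper limit; inactive = activation under 40%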; note: 0% is about no effect
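Readings come from a cell-based beta-arrestin complementation format: CHO-K1 GPR32 stable cells (2,500/well) treated 90 min with compounds, then beta-Gal substrate added for 1 h before chemiluminescence imaging.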
NTMT1 inh = inhibitors of human N-terminal methyltransferase NTMT1; Potency, µM (highest dose often 114 µM), inactives show top-dose activity change, negative = inhibition, most hits filed as inhibitors; AID 1645870; 59,000 tested, 2.5% active; NTMT1 MTase-Glo SAH luminescence, purified enzyme; Q9BV86;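 note: potency is the fitted concentration of half-maximal effect; plate controls were DMSO vehicle for no effect and no enzyme for full effect; nearly all actives have a fitted effect of over 65% in size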
Sfp PPTase inh = Sfp PPTase inhibition, chemistry optimization. shares compounds with NTMT1 inh. purified Sfp PPTase enzyme activity, qHTS. Potency, µM (doses to about 114 µM), for inactives: top-dose activity change, negative = inhibition, hits mostly inhibitors. 230 tested, 78% active. AID 540350
HM489 growth = Sfp PPTase inhibitors: growth inhibition of B. subtilis HM489 | shares compounds with NTMT1 inh | B. subtilis HM489 (acpS-) growth, BacTiter-Glo, 5 h | Potency, µM (titrated, usually from 114 µM), without a hit: at the top dose activity change, negative = inhibition, most hits filed as inhibitors | 220 tested, 50% active | AID 540353
Sfp gel opt = inhibitors of Bacillus subtilis Sfp PPTase, gel-based followup; shares compounds with NTMT1 inh; purified Sfp PPTase, gel-based product detection; Potency, µM (series often up to 250 µM), without a hit: at the highest dose activity change, negative = inhibition, actives largely listed as inhibitors; 220 tested, 54% active
Sfp inh gel = confirmation of Bacillus subtilis Sfp PPTase inhibitors. 45 tested, 90% active. Potency, µM (highest dose often 250 µM), without a hit: at the highest dose activity change, negative = inhibition, hits mostly inhibitors. shares compounds with NTMT1 inh. purified Sfp PPTase, gel-based product detection
Sfp inh SAR2 = Sfp phosphopantetheinyl transferase inhibition, SAR round 2; shares compounds with NTMT1 inh; purified Sfp enzyme, PPTase activity, qHTS; Potency, µM (top dose mostly 57.1 µM), for inactives: at the highest dose activity change, negative = inhibition, actives largely listed as inhibitors; 230 tested, 87% active
hGST A1-1 inh = inhibits hGST A1-1 in Sfp inhibitor counter-screen; shares compounds with NTMT1 inh; hGST A1-1 enzyme activity counter-screen, qHTS; Potency, µM (top dose mostly 114 µM), without a hit: at the top dose activity change, negative = inhibition, hits mostly inhibitors; 55 tested, under 10 active
HSD17B4 counter = counter-screen for HPGD inhibitors: human HSD17B4 inhibition; shares compounds with NTMT1 inh; purified HSD17B4, estradiol/NAD+, NADH fluorescence; Potency, µM (doses to about 57.1 µM), without a hit: at the highest dose activity change, negative = inhibition, usual class: inhibitors; 230 tested, 10% active; AID 743187
Target sequence (P51659 whole entry, looked up): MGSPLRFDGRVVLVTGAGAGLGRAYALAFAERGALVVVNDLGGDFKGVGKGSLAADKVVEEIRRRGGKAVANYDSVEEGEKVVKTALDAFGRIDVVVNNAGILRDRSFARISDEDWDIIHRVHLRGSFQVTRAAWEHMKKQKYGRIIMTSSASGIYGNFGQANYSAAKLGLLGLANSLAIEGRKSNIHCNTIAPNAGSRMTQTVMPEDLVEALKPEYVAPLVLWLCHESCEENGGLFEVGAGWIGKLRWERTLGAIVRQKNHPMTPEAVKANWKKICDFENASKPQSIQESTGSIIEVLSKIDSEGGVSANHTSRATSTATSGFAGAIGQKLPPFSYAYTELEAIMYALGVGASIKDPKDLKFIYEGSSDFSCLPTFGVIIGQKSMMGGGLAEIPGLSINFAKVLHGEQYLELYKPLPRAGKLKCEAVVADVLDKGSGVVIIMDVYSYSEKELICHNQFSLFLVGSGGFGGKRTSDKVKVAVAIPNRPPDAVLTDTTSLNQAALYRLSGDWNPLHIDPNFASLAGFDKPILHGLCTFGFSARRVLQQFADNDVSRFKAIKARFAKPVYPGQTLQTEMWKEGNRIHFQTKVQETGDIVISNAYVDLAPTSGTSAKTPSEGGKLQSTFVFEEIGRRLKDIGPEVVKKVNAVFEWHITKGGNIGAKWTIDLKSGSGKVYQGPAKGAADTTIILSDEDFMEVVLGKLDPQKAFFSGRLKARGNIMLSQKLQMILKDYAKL
ALDH1A1 inh = ALDH1A1 (human) inhibition, HPGD counter-screen; 230 tested, 93% active; AID 743195; shares compounds with NTMT1 inh; recombinant ALDH1A1, NADH fluorescence, propionaldehyde/NAD+; Potency, µM (doses to about 57.1 µM), for the others: at the top dose activity change, negative = inhibition, usual class: inhibitors
NNMT inh = human NNMT inhibition, NTMT1 counter-screen | shares compounds with NTMT1 inh | NNMT MTase-Glo luminescence, SAH detection | Potency, µM (series often up to 57.1 µM), for the others: top-dose activity, negative = inhibition, hits mostly inhibitors | 120 tested, 10% active | AID 1645878
* marks the source's active call; other numbers are inactive results; i = inactive; ? = inconclusive; . = no result given; [ ] = dose if it differs, or a comment. Unless noted, calls come from the whole dose curve; as a rule, active = well fitted curve in the direction sought with a large enough effect; inconclusive = small, poorly fitted or top-dose-only effect, or another doubt; inactive = no such curve, though single readings can be large; an effect the other way counts as inactive or inconclusive.

SMILES	FH mod	OvCa metastasis	DRV1 agonist	NTMT1 inh	Sfp PPTase inh	HM489 growth	Sfp gel opt	Sfp inh SAR2	HSD17B4 counter	ALDH1A1 inh	others
Cc1ccnc(NC(=S)NC2CCN(c3cccc(C(F)(F)F)c3)CC2)c1	.	.	.	.	?	?	?	?	24µM*	19µM*
Cc1cc(C)nc(NC(=S)N2CCN(c3ncnc4sccc34)CC2)c1	.	.	.	-21%[57.5 µM]	5.9µM*	?	40µM*	1.8µM*	-24%	9.6µM*
CCC(C)C1NC(=O)C2CCCN2C(=O)C(NC(C)=O)C(C)OC(=O)C(Cc2ccc(OC)cc2)N(C)C(=O)C2CCCN2C(=O)C(C(C)C)NC1=O (configuration not stated)	0%[20.6 µM]	.	.	-1%[12.6 µM]	.	.	.	.	.	.
Cc1ccnc(NC(=S)Nc2cccc(C(F)(F)F)c2)c1	.	.	.	0%	10µM*	12µM*	2%	23µM*	-3%	22µM*	Sfp inh gel=?;hGST A1-1 inh=0.21µM*
Cc1ccccc1OCc1cc(=O)n2c(-c3ccccc3)csc2n1	1%	-30%	32	18%	.	.	.	.	.	.
CC(=O)c1ccccc1-c1ncc(C)c(NCC2CCN(c3cccnc3)CC2)n1	.	.	.	5%[57.5 µM]	.	.	.	.	.	.
C=C(C)C(=O)O[C@H]1C[C@@](C)(OC(C)=O)[C@@]2(O)CC[C@@](C)(O)[C@H](OC(C)=O)[C@@]23OC(=O)C(COC)=C13	0%[53.3 µM]	.	.	7%[29.8 µM]	.	.	.	.	.	.
CC1OC(=O)C[C@@H]2C(C(=O)O)=CO[C@@H](O[C@H]3O[C@H](CO)[C@@H](O)[C@H](O)[C@H]3O)[C@H]12 (some centres not stated)	1%[53.3 µM]	.	.	22%[29.8 µM]	.	.	.	.	.	.
Cc1ccnc(NC(=S)N2CC3CN(c4cccc(C(F)(F)F)c4)CC3C2)c1 (configuration not stated)	.	.	.	?	3.7µM*	5.9µM*	4.8µM*	0.73µM*	-17%	7.6µM*	Sfp inh gel=1.7µM*;hGST A1-1 inh=?
COc1ccc(-c2cc(C(=O)N3CCN(c4ccccc4OC)CC3)c3cc(C(C)C)ccc3n2)cc1	-26%	-3%	4	7%	.	.	.	.	.	.
COc1cc(/C=C/C(=O)O)ccc1O[C@@H]1O[C@H](CO)[C@@H](O)[C@H](O)[C@H]1O[C@@H]1OC[C@](O)(CO)[C@H]1O	7%[53.3 µM]	.	.	8%[29.8 µM]	.	.	.	.	.	.
COc1cc(/C=C/C(=O)O[C@H]2CC[C@]34C[C@]35CC[C@]3(C)[C@@H]([C@H](C)CCC=C(C)C)CC[C@@]3(C)[C@@H]5CC[C@H]4C2(C)C)ccc1O	-4%[53.3 µM]	.	28	49%[57.5 µM]	.	.	.	.	.	.
Cc1ccnc(NC(=S)N2CCNCC2)c1	.	.	.	?	4%	?	-52%	14µM*	10%	27µM*
Cc1ccnc(NC(=S)N[C@@H]2CCN(c3cccc(C(F)(F)F)c3)C2)c1	.	.	.	16%	?	?	19%	?	9%	24µM*	Sfp inh gel=0%;hGST A1-1 inh=?
CCOc1ccc(CCNC(=O)CN2CCN(Cc3ccc(Cl)cc3)C2=O)cc1OCC	-16%	65%	17	-3%	.	.	.	.	.	.
CSC(Cc1ccc(Cl)cc1)C(=O)Nc1ccc(Cl)cc1C(=O)O (configuration not stated)	-37%	.	.	17%	.	.	.	31%	?	24µM*	hGST A1-1 inh=?
Cc1cc(C)nc(NC(=S)N2CCN(c3nccc(C(F)(F)F)n3)CC2)c1	.	.	.	?	2.1µM*	?	3.2µM*	1.1µM*	?	17µM*
Cc1cncc(NC(=S)N2CCN(c3cccc(C(F)(F)F)c3)CC2)c1	.	.	.	?	?	-13%	?	?	-30%	-114%
CC1(c2nc3c(C(N)=O)cccc3[nH]2)CCCN1 (configuration not stated)	9%	.	.	0%[57.5 µM]	.	.	.	.	.	.
Cc1ccnc(NC(=S)NC2CN(c3cccc(C(F)(F)F)c3)C2)c1	.	.	.	-2%[57.5 µM]	?	37µM*	13%	?	18%	-25%
Cn1nc(C(=O)NCc2ccccc2)c2c1-c1ccccc1SC2	-28%	i	-17	-20%	.	.	.	.	.	.
CC1=C(C(=O)Nc2ccccc2)C(c2ccccc2Cl)N=C(Nc2nc3ccccc3o2)N1 (configuration not stated)	.	.	.	3%	.	.	.	.	.	.
FC(F)(F)c1ccccc1-c1nc(NCc2ccc(-c3ccc4c(c3)OCO4)cc2)c2ccccc2n1	.	.	.	2%	.	.	.	.	.	.
COc1c(C(C)C)c(O)c(O)c2c1C(OC)[C@H]1OC(=O)[C@@]23CCCC(C)(C)[C@H]13 (some centres not stated)	13µM*	.	.	12%[29.8 µM]	.	.	.	.	.	.	NNMT inh=-10%[38.3 µM]
COc1ccc(NC(=S)N2CCN(c3cccc(C(F)(F)F)c3)CC2)nc1	.	.	.	?	?	7%	-64%	?	-15%	3.4µM*
N#C[C@@H]1C[C@H](F)CN1C(=O)CNC1[C@H]2CN(C(=O)c3ccc(F)cc3)C[C@@H]12 (some centres not stated)	5%	.	.	-2%[57.5 µM]	.	.	.	.	.	.

Compound activity as filed in PubChem BioAssay.
